The campaign covered roughly 5,500 compounds. About 2,000 (36%) were called active. Inconclusive results (about 18%) are left out. Cut-off read from the data, not from the text of the source: active = normalized growth mostly below about 0.91 (no sharp cut-off); inconclusive = no clear call, values can overlap the other calls; inactive = mostly above about 0.92. This is one part of the list.
Assay: chemical genetic growth profiling, strain panel (AID 1159580);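 note: tested at 20 µM; growth read once vehicle control cultures reached saturation at 30 °C; 1 = growth at the plate median or of vehicle wells; lower values mean less growth of the strain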
Details: S. cerevisiae deletion strains, growth OD

Measured: normalized growth

Clc1cccc(Cl)c1C1CC(c2ccccc2)=Nc2ccccc2S1 (stereo unspecified)
inactive: locus YAR019C, strain CDC15, hits give low values 0.986 | locus YBL105C, strain PKC1, hits give low values 0.986 | locus YBR135W, strain CKS1, hits give low values 0.993 | locus YBR136W, strain MEC1, hits give low values 0.962 | locus YBR160W, strain CDC28, hits give low values 0.988 | locus YDL017W, strain CDC7, hits give low values 0.98 | locus YDL028C, strain MPS1, hits give low values 0.99 | locus YDL101C, strain DUN1, hits give low values 0.984 | locus YDL108W, strain KIN28, hits give low values 0.989 | locus YDL132W, strain cdc53, hits give low values 0.994 | locus YDL214C, strain PRR2, hits give low values 0.978 | locus YDR052C, strain DBF4, hits give low values 0.982 | locus YDR054C, strain cdc34, hits give low values 0.978 | locus YDR226W, strain ADK1, hits give low values 0.982 | locus YDR477W, strain SNF1, hits give low values 0.979 | locus YER123W, strain YCK3, hits give low values 0.981 | locus YER133W, strain GLC7, hits give low values 0.981 | locus YFL009W, strain cdc4, hits give low values 0.989 | locus YFL029C, strain CAK1, hits give low values 0.98 | locus YFR003C, strain YPI1, hits give low values 0.989 | locus YFR019W, strain FAB1, hits give low values 0.986 | locus YFR028C, strain CDC14, hits give low values 0.985 | locus YGR040W, strain KSS1, hits give low values 0.967 | locus YGR052W, strain FMP48, hits give low values 1.07 | locus YGR092W, strain DBF2, hits give low values 0.989 | locus YHR030C, strain SLT2, hits give low values 0.987 | locus YHR079C, strain IRE1, hits give low values 0.992 | locus YHR082C, strain KSP1, hits give low values 1.02 | locus YHR205W, strain SCH9, hits give low values 0.936 | locus YIL147C, strain SLN1, hits give low values 0.981 | locus YJL095W, strain BCK1, hits give low values 1 | locus YJL128C, strain PBS2, hits give low values 0.958 | locus YJL157C, strain FAR1, hits give low values 0.988 | locus YJR016C, strain ILV3, hits give low values 0.992 | locus YJR066W, strain TOR1 (second series), hits give low values 0.95 | locus YJR066W, strain TOR1, hits give low values 0.991 | locus YKL048C, strain ELM1, hits give low values 0.982 | locus YKL067W, strain YNK1, hits give low values 0.974 | locus YKL101W, strain HSL1, hits give low values 0.966 | locus YKL193C, strain SDS22, hits give low values 0.991 | locus YKL203C, strain TOR2, hits give low values 1.02 | locus YLR113W, strain HOG1, hits give low values 0.93 | locus YLR133W, strain CKI1, hits give low values 0.977 | locus YLR403W, strain SFP1, hits give low values 0.973 | locus YML070W, strain DAK1, hits give low values 0.981 | locus YMR001C, strain CDC5, hits give low values 0.986 | locus YMR205C, strain PFK2 (second series), hits give low values 0.979 | locus YMR277W, strain FCP1, hits give low values 0.991 | locus YNL006W, strain LST8, hits give low values 0.995 | locus YNL020C, strain ARK1, hits give low values 0.985 | locus YNL161W, strain CBK1, hits give low values 0.981 | locus YNL183C, strain NPR1, hits give low values 0.997 | locus YNL207W, strain RIO2, hits give low values 0.985 | locus YNL222W, strain SSU72, hits give low values 0.995 | locus YNL307C, strain MCK1 (second series), hits give low values 0.999 | locus YOL078W, strain AVO1, hits give low values 0.99 | locus YOL136C, strain PFK27, hits give low values 0.973 | locus YOR061W, strain CKA2, hits give low values 0.978 | locus YOR119C, strain RIO1, hits give low values 0.997 | locus YOR231W, strain MKK1, hits give low values 0.988 | locus YOR329C, strain SCD5, hits give low values 0.978 | locus YPL031C, strain PHO85, hits give low values 0.982 | locus YPL153C, strain RAD53, hits give low values 0.982 | locus YPL204W, strain HRR25, hits give low values 0.99 | locus YPL209C, strain IPL1, hits give low values 0.988 | locus YPL256C, strain CLN2, hits give low values 0.947 | locus YPR025C, strain CCL1, hits give low values 0.987 | locus YPR106W, strain ISR1, hits give low values 0.981 | locus YPR111W, strain DBF20, hits give low values 0.983 | strain NNK1, hits give low values 0.99 | strain TSCII, hits give low values 0.986

Reference: PubChem BioAssay AID1159580 (chemical genetic matrix, 2015)
